{
  "source": "PubChem BioAssay AID588790",
  "about": "(National Center for Advancing Translational Sciences (NCATS), 2011)",
  "note": "In all, about 1,200 compounds went through this assay and about 85 (7%) were called active. The list comes from a sample in which actives are over-represented; it also holds similar structures and randomly drawn compounds. A number with no mark means an inactive call. Calls come from the whole dose curve. Potency is the fitted concentration of half-maximal effect.",
  "data": [
    {"molecular_target": "Beta-2 adrenergic receptor (Homo sapiens) (UniProt P07550)", "sequence (P07550 whole entry, looked up)": "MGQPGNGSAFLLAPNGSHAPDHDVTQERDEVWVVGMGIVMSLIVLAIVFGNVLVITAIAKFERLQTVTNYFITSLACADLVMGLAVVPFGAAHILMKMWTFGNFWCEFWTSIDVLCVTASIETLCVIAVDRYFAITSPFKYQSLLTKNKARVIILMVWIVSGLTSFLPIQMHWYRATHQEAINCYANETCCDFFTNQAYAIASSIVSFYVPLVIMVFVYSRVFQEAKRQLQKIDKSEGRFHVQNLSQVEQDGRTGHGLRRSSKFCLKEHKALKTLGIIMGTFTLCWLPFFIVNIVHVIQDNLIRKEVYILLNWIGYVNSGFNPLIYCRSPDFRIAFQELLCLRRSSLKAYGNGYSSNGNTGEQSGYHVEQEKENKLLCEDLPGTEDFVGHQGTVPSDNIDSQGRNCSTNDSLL", "test": "qHTS assay of beta-arrestin-biased ligands of beta2-adrenergic receptor: Hit Validation with GloSensor; for activation: 0% is about no effect", "conditions": "W9-Glo22F cells, GloSensor cAMP luminescence, beta2AR agonism; activation: at 46.1 µM (top of the series)", "excerpt": "The concept of biased agonism is an emerging concept of molecular pharmacology which proposes that seven transmembrane receptors (7TMRs) or G protein-coupled receptors (GPCRs), exist in multiple signaling conformations and complexes and that ligands (either agonists or antagonists) can induce signaling biased responses for distinct signal transduction cascades.\nFurthermore, accumulating evidence over the last decade has drawn attention to a novel function of beta-arrestins as signal transducers that scaffold various signaling molecules upon activation of 7TMRs. […] This beta-arrestin-biased signaling presumably leads to distinct physiological outcomes from those by G protein activation.\nAdditionally, the active receptor conformations which […] on this beta-arrestin signaling are likely different from those activating G protein signaling\nThe goal of this screening project is to discover and optimize novel beta-arrestin-biased ligands for beta2-AR signaling. A luminescent cell-based assay for beta2-AR-mediated agonism, known as the Tango assay, has been validated in which ligand binding of a recombinant beta2-AR and subsequent recruitment of a recombinant beta-arrestin lead to the release of the transcriptional activator tTA, which upregulates transcription of a tTA-responsive luciferase gene. […] After compounds were identified in this primary screen, they were tested in a counter screen that used luminescence as measure through the GloSensor reagent.\nNIH Molecular Libraries Probe Production Network [MLPCN]\nNIH Chemical Genomics Center [NCGC]\nPI: Bryan Roth (UNC) and Bob Lefkowitz (Duke)\n2 uL of W9-Glo22F cells are dispensed into a white 1536-well plate. They are incubated overnight at 37 deg C at 5% CO2. 23 nL of compounds and controls are pinned into the wells. Then 2 uL of GloSensor is added and the plate is incubated for 10 min at room temperature.The plates are then read on the ViewLux for luminescence.", "units": {"activation": "%"}, "values": [
      {"smiles": "CC1=C(C)/C(=N\\OS(=O)(=O)c2ccc(C)cc2)C=CC1=O", "activation": 0},
      {"smiles": "NC(=S)N/N=C/c1ccc(-c2ccc([N+](=O)[O-])cc2)o1", "activation": 0},
      {"smiles": "CCNC(=S)N/N=C(\\C)c1cccc(C(F)(F)F)c1", "activation": 2.48},
      {"smiles": "COCC(=O)Nc1c(C(=O)Nc2ccc3c(c2)OCCO3)oc2ccccc12", "activation": -2.48},
      {"smiles": "Cc1ccc(N(Cc2cc(=O)[nH]c3ccccc23)C(=O)c2ccco2)cc1", "activation": 0},
      {"smiles": "Cc1ccc(-n2c(SCC(=O)NCc3ccco3)nc3c(sc4ccccc43)c2=O)cc1", "activation": -0.153},
      {"smiles": "N#C/C(=C\\c1cccc(O)c1)C(=O)Nc1ccc2c(c1)OCCO2", "activation": -1.01},
      {"smiles": "COc1ccc(CCNc2nc(-c3ccccn3)cs2)cc1OC", "Potency": "20.6 µM (active)"},
      {"smiles": "O=c1[nH]c(CSc2ccccn2)nc2c1cnn2-c1ccccc1", "Potency": "11.6 µM (active)"},
      {"smiles": "C=CCNc1nc(Cl)nc(NC2CCCCC2)n1", "Potency": "23.1 µM (active)"},
      {"smiles": "CCOc1ccc(C(C)=O)cc1COC(=O)CN1C(=O)NC2(CCCC2)C1=O", "activation": 5.51},
      {"smiles": "N#CC1=C(N)OC2=C(CC/C2=C\\c2ccccc2)C1c1ccccc1", "note": "(configuration not stated)", "activation": -1.16},
      {"smiles": "Cc1ccc(CONC(=O)c2ccccc2Cl)cc1", "activation": 0.306},
      {"smiles": "O=C(Oc1ccc(Cl)c2cccnc12)c1ccco1", "activation": -1.16},
      {"smiles": "S=c1nc(-c2ccccc2)[nH]c2ccc(Br)cc12", "activation": 0},
      {"smiles": "C/C(=N\\NC(=S)NC(C)C)c1ccco1", "activation": 0},
      {"smiles": "Cc1cc(C)nc(-n2nc(C)cc2NC(=O)CN2CCC(C)CC2)n1", "Potency": "29.1 µM (active)"},
      {"smiles": "O=C(O)/C=C/c1nc(-c2ccccc2)n2ccccc12", "Potency": "25.9 µM (active)"},
      {"smiles": "O=C(c1ccccc1)c1ccc2nc(-c3ccco3)c(-c3ccco3)nc2c1", "Potency": "32.6 µM (active)"},
      {"smiles": "C=CCn1c(CSc2nc3ccccc3s2)n[nH]c1=S", "Potency": "25.9 µM (active)"},
      {"smiles": "Cc1cccc(NC(=S)NCc2ccco2)n1", "activation": 0},
      {"smiles": "CCCc1cc(SCC(=O)Nc2c(C)n(C)n(-c3ccccc3)c2=O)n2c(nc3ccccc32)c1C#N", "activation": -2.33},
      {"smiles": "S=c1ccc2ccccc2[nH]1", "activation": -1.16},
      {"smiles": "CC1CCCC/C1=N\\NC(=S)NCCc1ccccc1", "note": "(configuration not stated)", "activation": -1.16},
      {"smiles": "Oc1ccccc1/C=N/Nc1nc2ccccc2o1", "activation": 4.96},
      {"smiles": "O=C(O)/C(=C\\c1ccco1)NC(=O)c1ccccc1", "activation": -1.16},
      {"smiles": "COc1cccc(Oc2cnc(N)nc2-c2ccc(OC)cc2O)c1", "Potency": "23.1 µM (active)"},
      {"smiles": "COc1cc2c(cc1OC)C(C)N(C(=O)Cn1ncc3c1-c1cc(C)ccc1OC3)CC2", "note": "(configuration not stated)", "activation": 1.16},
      {"smiles": "O=C(/C=C/c1ccc(N2CCCCC2)c([N+](=O)[O-])c1)c1ccc(S(=O)(=O)N2CCCC2)cc1", "activation": 0},
      {"smiles": "CCOC(=O)c1c(NC(=O)CSc2cccc[n+]2[O-])sc(C(=O)Nc2ccccc2)c1C", "activation": -1.16},
      {"smiles": "NC(=S)N/N=C/c1ncc(C(F)(F)F)cc1Cl", "activation": 6.12},
      {"smiles": "COc1ccc(CNc2nc(SCC(=O)NCc3ccco3)nc3ccccc23)cc1", "activation": -1.16},
      {"smiles": "Cc1ccc2c(c1)[C@H]1[C@H](CO2)[C@H](c2ccccc2)[C@]2(C)C(=O)Nc3ccccc3C(=O)N12", "activation": 0.459},
      {"smiles": "Cc1ccc(C)c(-n2c(SCC(=O)O)nc3sc4c(c3c2=O)CCCC4)c1", "Potency": "23.1 µM (active)"},
      {"smiles": "Cc1noc(C)c1COc1cccc(C(=O)Nc2ccccc2N2CCOCC2)c1", "activation": 8.6},
      {"smiles": "O=C(CC(c1ccco1)S(=O)(=O)c1ccccc1)c1ccccc1", "note": "(configuration not stated)", "activation": -2.17},
      {"smiles": "O=C(CSc1cccc2cccnc12)N1CCCC1", "activation": 1.16},
      {"smiles": "CCOC(=O)c1c(C)nc2c(c1-c1ccccc1)C(=O)CC(C)(C)C2", "activation": 1.16},
      {"smiles": "COc1cccc(N2CCN(C(=O)/C=C/c3ccco3)CC2)c1", "activation": 0},
      {"smiles": "CN(c1ccccc1)S(=O)(=O)c1ccc(C(=O)Nc2nccs2)cc1", "activation": 0.459},
      {"smiles": "C/C(=N\\NC(=S)NC(C)C)c1ccccc1", "activation": 7.28},
      {"smiles": "COc1ccc2c(c1)c(=O)c(C(=O)c1ccccc1)cn2Cc1ccccc1", "activation": -1.16},
      {"smiles": "COC(=O)c1cc2sc(Cl)cc2n1CC(=O)Nc1ccc(OC)c(OC)c1OC", "activation": 0},
      {"smiles": "CCOC(=O)c1cnc(-n2nc(C)cc2C)nc1NC", "activation": 1.16},
      {"smiles": "S=c1[nH]nc(-c2ccco2)n1/N=C/C(Cl)=C/c1ccccc1", "activation": 2.48},
      {"smiles": "C=CCNC(=S)N/N=C(\\C)c1cccnc1", "activation": -2.33},
      {"smiles": "Cc1ccc2nc(C)c(C(=O)N/N=C/c3cccs3)n2c1", "activation": 0},
      {"smiles": "COc1cc(CN(C2CCCCC2)S(=O)(=O)c2ccc(S(=O)(=O)N(C)C3CCCCC3)cc2)cc(OC)c1OC", "activation": -1.01},
      {"smiles": "COc1cccc(NC(=S)NN=C2CCCCCC2)c1", "activation": -1.01},
      {"smiles": "CCOC(=O)c1cnc(-n2nc(C)cc2C)nc1N(C)C", "activation": -1.16},
      {"smiles": "O=C(CSCC(=O)Nc1cccc([N+](=O)[O-])c1)Nc1ccccc1", "activation": 4.96},
      {"smiles": "Cn1c(SCC(=O)N/N=C/C=C/c2ccco2)nc2ccccc21", "activation": 0.153},
      {"smiles": "NC(=S)N=Nc1c(O)n(CCCl)c2ccc(Cl)cc12", "Potency": "32.6 µM (active)"},
      {"smiles": "CCN(CC)c1ccc(/C=N/Nc2nc(C)cc(C)n2)cc1", "activation": 2.48},
      {"smiles": "O=C(CNC(=O)c1ccccc1F)Nc1ccc2c(c1)OCO2", "activation": -2.33},
      {"smiles": "COCCCNC(=S)N/N=C/c1cccc(OC)c1O", "activation": -1.16},
      {"smiles": "COc1cccc(NC(=S)N/N=C2\\CC(C)(C)Oc3ccc(O)cc32)c1", "Potency": "25.9 µM (active)"}
    ]}
  ]
}
